# VLA-4 agonist: enhancers of LDV-FITC binding to VLA-4 integrin, primary screen, Jurkat cells, flow cytometry; activation, % at 10 µM (by protocol); 24,000 tested, under 10 active; AID 528, 2006;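 active means fluorescent ligand binding to cells raised by more than 40% of the manganese-induced maximum; inconclusive means compound's own fluorescence above 85% of the ligand control signal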;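 further: 0% = ligand binding without compound and 100% = manganese-stimulated maximal binding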
# Target sequence (P13612 whole entry, looked up): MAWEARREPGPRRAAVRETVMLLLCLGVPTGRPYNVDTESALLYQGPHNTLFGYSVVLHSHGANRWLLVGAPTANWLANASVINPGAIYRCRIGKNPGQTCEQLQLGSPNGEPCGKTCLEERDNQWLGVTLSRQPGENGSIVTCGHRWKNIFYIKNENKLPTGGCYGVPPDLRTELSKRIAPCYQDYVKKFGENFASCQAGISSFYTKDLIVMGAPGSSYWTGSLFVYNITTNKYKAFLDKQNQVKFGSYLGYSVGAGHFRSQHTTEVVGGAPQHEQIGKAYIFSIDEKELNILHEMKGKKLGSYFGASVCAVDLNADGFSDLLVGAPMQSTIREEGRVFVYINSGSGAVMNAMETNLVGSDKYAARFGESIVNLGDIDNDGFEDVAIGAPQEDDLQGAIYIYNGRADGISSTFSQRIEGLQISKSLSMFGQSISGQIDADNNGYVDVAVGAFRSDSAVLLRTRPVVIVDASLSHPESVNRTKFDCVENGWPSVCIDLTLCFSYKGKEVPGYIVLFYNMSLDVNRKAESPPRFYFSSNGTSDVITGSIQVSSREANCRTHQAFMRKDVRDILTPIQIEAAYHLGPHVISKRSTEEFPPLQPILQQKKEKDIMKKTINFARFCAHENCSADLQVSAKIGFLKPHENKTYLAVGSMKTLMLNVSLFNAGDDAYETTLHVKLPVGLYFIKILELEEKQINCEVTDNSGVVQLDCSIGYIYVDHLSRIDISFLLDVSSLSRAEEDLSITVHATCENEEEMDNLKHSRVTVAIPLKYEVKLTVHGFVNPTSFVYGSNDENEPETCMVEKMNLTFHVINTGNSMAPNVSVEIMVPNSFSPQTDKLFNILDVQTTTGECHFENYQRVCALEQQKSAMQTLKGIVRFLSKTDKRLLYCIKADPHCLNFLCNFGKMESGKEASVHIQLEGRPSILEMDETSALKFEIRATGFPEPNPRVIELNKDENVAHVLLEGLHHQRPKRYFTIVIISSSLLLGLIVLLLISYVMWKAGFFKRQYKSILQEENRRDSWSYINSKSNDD
# VLA-4 antagonist: inhibitors of LDV-FITC binding to Mn2+-activated VLA-4, primary screen, Jurkat cells. LDV-FITC binding with Mn2+, flow cytometry; 100% = Mn2+-driven binding gain fully reversed. inhibition, % at 10 µM (by protocol). 0.2% of 24,000 active. AID 529, 2006;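 active means inhibition above 50%; inconclusive means compound itself fluorescent, judged against control cell fluorescence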;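 further: 0% = Mn2+ stimulated cells lacking compound and 100% = ligand binding without Mn2+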
# Autofluor Jurkat: compound autofluorescence on Jurkat cells, primary screen, artefact control for VLA-4 allosteric ligand project, cell-based, flow cytometry; 0.61% of 24,000 active; fluorescence ratio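 (tested at 10 µM compound in the well)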; hits give high values; 1 = vehicle-only cell background;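 active means fluorescence ratio above 2.44, which is 1 plus 3 SD of all ratios; inconclusive means signal too bright to measure linearly, ratio around 10 or more; inactive means fluorescence ratio below 2.44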;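 further: green fluorescence of cells measured with 488 nm excitation and 530 nm emission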
# FPRL1 binder: human FPRL1 ligands by binding competition, primary screen, cell-based, FPR counter-screen, flow cytometry; N-formyl peptide receptor 2 (Homo sapiens), P25090; FPRL1-expressing cells, fluorescent ligand binding inhibition; inhibition, % (concentration not given with the values); 0.3% of 24,000 active; AID 441, 2006;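 further: 0% = buffer alone and 100% = receptor blocker peptide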
# LNCaP diff act: activators of LNCaP prostate cell differentiation, primary screen, flow cytometry side scatter. 4 d. 0.56% of 24,000 active. side scatter shift, % at 10 µM;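 active means side scatter shift above 30%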;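 further: androgen-responsive LNCaP prostate cancer cells in charcoal-stripped serum medium; percent of cells past a gate set so DMSO wells show 10% shift; higher shift means more granular cells and more differentiation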
# FPR ligand: human FPR ligands by binding competition, primary screen, cell-based, FPRL1 counter-screen, flow cytometry; FPR-expressing cells, fluorescent ligand binding; fMet-Leu-Phe receptor (Homo sapiens), P21462; 0.74% of 24,000 active; AID 440, 2006; inhibition, % (concentration not given with the values);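 further: 0% = buffer wells and 100% = receptor blocker peptide wells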
# Numbers without * were called inactive; ? = inconclusive; / = not tested or not shown. Shown are actives, neighbours in structure and some others; about 2.4% of the full set was active somewhere. Unless noted, no stated cut-off is given here; in the data, active means inhibition above about 30%; inconclusive means no clear call, values can overlap the other calls; inactive means below that.
SMILES,VLA-4 agonist,VLA-4 antagonist,Autofluor Jurkat,FPRL1 binder,LNCaP diff act,FPR ligand
Cc1c(NS(=O)(=O)c2ccc3c(c2)c(=O)n(C)c(=O)n3C)c(=O)n(-c2ccccc2)n1C,2.7,-10.7,1.02,2.1,1.0,5.1
CCOc1cc2[nH]c(=O)n(CC3CCC(C(=O)NC4CCCCC4)CC3)c(=O)c2cc1OCC (configuration not stated),1.0,9.0,0.92,-9.3,13.0,-1.0
COC(=O)c1ccc(CSc2nc(-c3ccc(OC)cc3)nc3c2c(=O)n(C)c(=O)n3C)o1,5.0,-21.3,1.03,4.0,12.0,0.9
CCCCNC(=O)C(C#N)c1nc2ccccc2nc1N1CCCC1 (configuration not stated),?,?,2.5*,-5.4,14.0,-13.4
CCN(CC)CCN1C(=O)C(=O)/C(=C(/O)c2c(C)[nH]c(C(=O)OC)c2C)C1c1ccccc1 (configuration not stated),/,/,/,15.7,/,30.5*
C=CCn1c(=O)/c(=C/c2ccc(O)cc2)s/c1=C(/C#N)c1nnc2n1CCCCC2,?,?,3.69*,-11.0,7.0,-14.4
Cc1nc2ccccc2c2oc(C(=O)N3CCc4ccccc43)cc12,-7.0,-7.0,1.05,25.6,3.0,38.4*
CCOC(=O)c1c(C)oc2c1c1c(c3ccccc32)OCN(Cc2ccccn2)C1,-14.0,79.0*,1.11,/,/,/
Cn1c(C(=O)NCCCN2CCCC2=O)cc2c(=O)n3ccccc3nc21,-4.0,1.0,1.16,0.9,7.0,5.1
COc1ccc(OC)c(C2C=C(c3ccc(C)c(C)c3)Nc3nnnn32)c1 (configuration not stated),?,?,3.64*,-1.8,22.0,-9.6
O=C(CC(C(=O)N1CCc2ccccc21)n1ccnc1)N1CCc2ccccc2C1 (configuration not stated),11.0,-22.0,0.87,4.1,3.0,6.1
COc1ccc(C2C(C(=O)c3sc(C)nc3C)=C(O)C(=O)N2CCN(C)C)cc1 (configuration not stated),-0.5,-6.5,1.03,-2.0,9.0,3.7
CCCS(=O)(=O)N1CCC(C(=O)NCCN(C)Cc2ccccc2)CC1,5.0,-7.0,1.1,2.4,21.0,-8.5
COc1ccc(-n2ncc3c(N4CCN(c5cccc(C)c5C)CC4)ncnc32)cc1,2.0,-2.0,1.01,-2.3,19.0,7.1
CCC(=O)NC(C)C(c1cccs1)N1CCN(c2ccccc2)CC1 (configuration not stated),2.0,-12.0,0.96,47.4*,11.0,-3.9
O=c1cc(N2CCc3ccccc32)[nH]c(=O)n1Cc1ccc(F)cc1,7.0,-22.0,1.02,-8.9,7.0,42.8*
Cc1ccc(C)c(-n2c(CNC(=O)c3ccco3)nnc2SCC(=O)N2CCc3ccccc32)c1,0.0,2.0,1.03,0.4,3.0,55.1*
Cc1ccc(S(=O)(=O)NCCCNC(=O)N2CCOCC2)cc1,11.0,-33.5,1.03,-17.2,20.0,-14.6
Cc1ccc(C)c(-n2c(CNC(=O)c3ccco3)nnc2SCC(=O)Nc2nnc(C)s2)c1,4.0,-11.0,1.05,-1.6,1.0,1.2
CCCCCCOC(=O)C(C#N)c1nc2ccccc2nc1N1CCCCC1 (configuration not stated),-4.5,-7.5,1.12,-2.0,25.0,3.9
Cn1c2ccccc2c2cnn(CC(=O)N3CCN(c4ncccn4)CC3)c(=O)c21,-9.0,-2.0,1.27,-1.0,3.0,-2.6
Cn1c(=O)cc(OCC(=O)NCCCN2CCN(c3ccccc3F)CC2)c2ccccc21,-2.0,-10.0,1.14,0.3,9.0,2.8
CCCOc1ccc(C2C(C(=O)c3ccco3)=C(O)C(=O)N2CCCn2ccnc2)cc1 (configuration not stated),/,/,/,-5.1,/,55.0*
COc1ccc(CN(C(=O)c2ccccc2OC)C2CCS(=O)(=O)C2)cc1 (configuration not stated),-2.0,-28.5,1.02,50.6*,19.0,51.4*
CCOc1cc(C2C(C(=O)OC)=C(C)N=C3SCCC(=O)N32)ccc1OC(C)=O (configuration not stated),?,?,2.7*,-7.7,9.0,-2.8
SMILES,VLA-4 agonist,VLA-4 antagonist,Autofluor Jurkat,FPRL1 binder,LNCaP diff act,FPR ligand
CCN1CCCC1CNC(=O)c1cc2c(C)nc3ccccc3c2o1 (configuration not stated),19.0,-22.0,0.77,3.5,15.0,1.9
COc1ccccc1N1CSC2=C(C#N)C(c3ccc(SC)cc3)CC(=O)N2C1 (configuration not stated),?,?,1.15,-2.6,4.0,5.3
O=C(CN1CCCN(S(=O)(=O)c2ccc(Br)cc2)CC1)Nc1ccc2cn[nH]c2c1,0.3,-18.7,1.11,2.5,7.0,-6.5
CC1CCCN(C(=O)CN2C(=O)c3ccccc3C2=O)C1 (configuration not stated),-0.5,-10.5,0.98,3.7,9.0,-4.1
CCOc1cc2[nH]c(=O)n(CC3CCC(C(=O)NC(C)CC)CC3)c(=O)c2cc1OCC (configuration not stated),-9.0,63.0*,1.03,-7.0,18.0,5.7
CCOc1cccc(/C(O)=C2/C(=O)C(=O)N(CCOC)C2c2ccc(C)o2)c1 (configuration not stated),/,/,/,-10.9,/,50.8*
CCOC(=O)N1CCC(NC(=O)c2cc3c(C)nc4ccccc4c3o2)CC1,-2.0,-25.0,1.04,27.5,4.0,40.4*
CCCOc1ccc(/C(O)=C2/C(=O)C(=O)N(CCCn3ccnc3)C2c2cccs2)cc1 (configuration not stated),/,/,/,1.1,/,6.3
COc1ccc(NC(=O)CCn2cccc2)cc1,8.0,-7.0,1.11,4.6,6.0,2.0
CCOCCCNC(=O)C(c1ccccc1)N(Cc1ccc2c(c1)OCO2)C(=O)CNC(C)=O (configuration not stated),1.5,-3.0,1.05,-2.8,3.0,8.7
CC1N=C2c3ccccc3N=C(SCc3cc(=O)n4ccccc4n3)N2C1=O (configuration not stated),8.0,7.0,1.04,-6.4,4.0,1.1
CCOC(=O)c1ccc(NC(=O)N2CCN(Cc3cccc(F)c3)CC2)cc1,-6.0,-1.5,1.04,-3.3,16.0,-15.8
CCOc1cc(C2C(C(=O)c3ccco3)=C(O)C(=O)N2CCc2ccccc2)ccc1O (configuration not stated),/,/,/,-3.6,/,86.0*
COCc1nnc(NC(=O)c2ccc(S(=O)(=O)N3CCCCCC3)cc2)o1,?,?,2.46*,0.8,10.0,-2.3
